Values joined by “and” are separate entries in the source; they are usually repeats but may differ in a detail not shown here. Equal values may be shown once. The whole screen tested about 290,000 compounds, of which about 4,200 (1.4%) were called active. This is one part of a sample in which actives are shown more often than they occur.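 The calls were made as follows: active = binding response more than 3 SD above or below the average of its plate-row segment, actives on both sides; inconclusive = wells at one plate position flagged as instrument error; inactive = the rest.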 Some structures have more than one record in an assay (separate samples or runs), and their calls can disagree.
Each compound was assayed against Mitogen-activated protein kinase kinase kinase 3 (Homo sapiens) (UniProt Q99759) (assay: modulators of MEKK3-MEK5 PB1 binding, primary screen, biochemical, wildtype MEKK3, multiplex bead flow cytometry, Alexa488-MEK5 (AID 1529;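 also: Alexa488 bead fluorescence after subtracting the streptavidin-only scavenger bead signal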)). Details: bead-based flow cytometry, Alexa488-MEK5 binding to MEKK3; at 10 µM; actives lie on both sides; 0 = blocked by unlabeled MEK5, 100 = vehicle.
Sequence of Mitogen-activated protein kinase kinase kinase 3 (Homo sapiens) (Q99759 whole entry, looked up): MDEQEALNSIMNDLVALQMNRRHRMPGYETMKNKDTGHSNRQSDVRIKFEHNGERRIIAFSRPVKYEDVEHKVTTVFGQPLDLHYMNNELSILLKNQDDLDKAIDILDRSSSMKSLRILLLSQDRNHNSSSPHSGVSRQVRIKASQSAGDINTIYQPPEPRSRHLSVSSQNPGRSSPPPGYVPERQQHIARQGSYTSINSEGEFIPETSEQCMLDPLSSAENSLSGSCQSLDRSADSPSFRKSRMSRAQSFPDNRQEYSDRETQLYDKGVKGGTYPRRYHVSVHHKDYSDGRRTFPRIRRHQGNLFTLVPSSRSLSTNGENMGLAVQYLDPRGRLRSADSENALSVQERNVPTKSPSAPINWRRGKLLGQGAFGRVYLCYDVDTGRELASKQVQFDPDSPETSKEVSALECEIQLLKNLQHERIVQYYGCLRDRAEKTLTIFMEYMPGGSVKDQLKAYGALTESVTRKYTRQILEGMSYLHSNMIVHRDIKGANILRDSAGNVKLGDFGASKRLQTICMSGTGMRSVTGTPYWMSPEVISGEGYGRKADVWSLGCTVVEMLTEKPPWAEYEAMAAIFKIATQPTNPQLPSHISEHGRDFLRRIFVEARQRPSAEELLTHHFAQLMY

Binding response (% of control), 138% (active) and 103% (inactive):
C=CCn1c(P(C)(=O)O)nc2ccccc21

Binding response (% of control), inactive:
CS(=O)(=O)Nc1cccc(C2=NN(S(=O)(=O)c3ccccc3)C(c3cccs3)C2)c1 (centres undefined) 95%, CN(CCc1ccccn1)C(=O)c1ccc(OC2CCN(CCc3ccccc3)CC2)cc1 98%, O=C(O)CSCc1nc2ccccc2s1 96%, Clc1cccc(Cl)c1OCCOCCNCc1ccccc1 102%, COc1ccc(C(C(=O)NC(C)(C)C)N(Cc2ccc(F)cc2)C(=O)CCC(=O)Nc2cc(C)on2)cc1 (centres undefined) 100%, O=C(Nc1ccc(C(=O)O)cc1)/C(=C/c1ccc([N+](=O)[O-])cc1)NC(=O)c1ccccc1 97%, COCc1cc(C)nc2sc(C(=O)NC3CCCCC3)c(N)c12 101%, O=C(c1cccs1)N(C(=O)c1cccs1)c1ccccn1 94%, COCCCNC(=S)N(CCN(C)C)Cc1cc2cc3c(cc2[nH]c1=O)OCCO3 101%, CN(C)CCOCCOc1ccc(Cl)c2ccccc12 78%, Cc1cc2cc(CNC(=O)c3ccc(S(=O)(=O)N4CCOCC4)cc3)ccc2[nH]1 94%, NC(=O)c1c(NC(=O)c2ccccc2)sc2c1CCCC2 102%, COc1ccc(CNc2nc3c(c(=O)[nH]c(=O)n3C)n2Cc2ccccc2)cc1 104%, Cc1cc(C(=O)NCCCc2ccccc2)no1 99%, CC(C)(C)OC(=O)N1CCC(C(=O)NNC(=O)c2ccc(Cl)cc2Cl)CC1 101%, COc1ccc(-c2[nH]ncc2CN(C)Cc2cccnc2)c(F)c1 108%, O=C(O)C(c1ccccc1)N1C(=O)/C(=C\c2ccc(-c3cccc(Cl)c3)o2)SC1=S (centres undefined) 96%, COc1ccc(CNC(=O)C2CCN(S(=O)(=O)N3CCOCC3)CC2)cc1 104%, CCOc1ccccc1NC(=O)C1CCCN(S(=O)(=O)c2ccccc2)C1 (centres undefined) 100%, Cc1cccn2c(=O)c(/C=C3\SC(=S)N(CC(C)C)C3=O)c(NCCCOC(C)C)nc12 66%, CN(CCC1CCOCC1)Cc1cn[nH]c1-c1ccc(-c2ccccc2)cc1 109%, COc1ccc(/C=N/Nc2nc(-c3ccc(C)cc3)c(C#N)c(=O)[nH]2)cc1 104%, C#CCOCCOCCOCCNc1nc(N2CCN(C(=O)C([C@@H](C)CC)n3cc(C(N)COC(=O)C(F)(F)F)nn3)CC2)nc(N2CCN(C(=O)[C@H](CCCCN)n3cc(C(N)CC(C)C)nn3)CC2)n1 (some centres undefined) 120%, COc1ccc(/C=N/N=C2/C(=O)Nc3ccccc32)cc1O 100%, Cc1ccc(OC(=O)CCC(=O)Nc2ccc(Br)cc2)cc1 94%, CCOCCCN(C)C1CCN(C(=O)c2oc3ccccc3c2NC(=O)Cc2cccc([N+](=O)[O-])c2)CC1 99%, COc1cccc(NC(=S)NCc2ccco2)c1 98%, COc1ccc(CN2CC[C@H]3C=CC[C@@H](C(=O)N4CCOCC4)[C@H]3C2=O)cc1OC 98%, COc1ccc(-c2noc(CNC(=O)C(C)Oc3ccccc3)n2)cc1 (centres undefined) 99%, C(=N\N1CCN(c2ccccn2)CC1)/C1=C(N2CCOCC2)C(=C/c2ccccc2)/CC1 102%, Cc1cccc(CSc2nc3c(c(=O)n2C)SCC3)c1 100%, Cc1cccc(NC(=O)Nc2ccc(OCc3ccccc3)cc2)n1 99%, CCn1cc(CN2CCC(C(=O)Nc3cccc(-c4cccc(Cl)c4)c3)CC2)c(C)n1 107%, COc1ccc(OCCC(=O)c2ccc(OC)cc2)cc1 102%, Cc1[nH][nH]c(=O)c1C(c1ccc2c(c1)OCO2)c1c(C)[nH][nH]c1=O 102%, COc1ccc(CCNC(=O)CSCc2ccc(Br)cc2)cc1OC 104%, C#CC(C)(C)NC(=O)c1cnc(-c2ccccc2)nc1-c1ccccc1 105%, COc1ccccc1C(=O)Nn1c(-c2cccs2)nc2ccccc2c1=O 111%, COc1ccc(C(=O)CCc2ccccc2O)c(OC)c1 97%, COc1ccccc1N1CCN(Cc2ccc(OC)c3ccccc23)CC1 105%, CCOc1ccc(Nc2nc(Cl)nc(N3CCN(c4ccc(OC)cc4)CC3)n2)cc1 103%, COc1ccc(/C=C2\SC(=O)N(CCC(=O)NCCCn3ccnc3)C2=O)cc1 100%, CN(Cc1ccccc1)C(=O)c1ccc(COc2ccccc2)cc1 109%, CCC(C)[C@H](NC(=O)N1c2ccccc2NC(=O)[C@@H]1C(C)C)C(=O)N[C@@H](Cc1ccccc1)C(=O)O (some centres undefined) 101%, O=C(N/N=C/c1cccc([N+](=O)[O-])c1)c1ccncc1 107%, CCc1nnc(NC(=O)c2c(O)c3c([nH]c2=O)CCCC3)s1 105%, CCCc1ccc(OCCNC(=O)c2ccco2)cc1 101%, COc1ccc(/C=C/c2c(-c3cccc(C)c3)oc3ccc(-c4ccc5c(c4)OCO5)cc23)cc1 94%, O=C(O)C1=NN(c2c(F)c(F)cc(F)c2F)C(=O)CC1 95%, C#CC(C)(C)NC(=O)CSc1nc2c(c(=O)n(C)c(=O)n2C)n1CCCC 108%, CCOC(=O)c1sc2nc(C)[nH]c(=O)c2c1C 97%

Binding response (% of control), active:
CCN1CCN(c2nc(Nc3cc(OC)ccc3OC)nc(Nc3cc(OC)ccc3OC)n2)CC1 37% [inhibitor], CCc1nnc(NC(=O)c2sc3nc(C)cc(COC)c3c2N)s1 46% [inhibitor], CCOC(=O)C(NS(=O)(=O)c1ccc(C)cc1)(C(F)(F)F)P(=O)(OCC(C)C)OCC(C)C (centres undefined) 140%, Cc1cc2cc(CNC(=O)c3cccs3)ccc2[nH]1 73% [inhibitor], O=C(Cc1cccs1)N/N=C/c1ccc(OCc2ccccc2)cc1 129%, C/C(=N\NC(=O)CNC(=O)C(c1ccccc1)c1ccccc1)c1ccc(C)cc1 130%, CNC(=O)/C(=C\C=C\c1ccccc1)NC(=O)c1ccc([N+](=O)[O-])cc1 73% [inhibitor], COC(=O)C1=NN(c2ccccc2)C2C(=O)N(c3ccccc3OC)C(=O)C12 (centres undefined) 139%, COc1cccc(NC(=S)NCCCN2CCOCC2)c1 140%, Cc1cccc(OCCNC(=O)CSc2ccc(C(F)(F)F)cc2[N+](=O)[O-])c1 133%, N/C(=N\OS(=O)(=O)c1cccc([N+](=O)[O-])c1)c1ccncc1 145%, Cc1nn(-c2ccccc2)c(C)c1NC(=O)CCl 138%
